From PubChem BioAssay
The full list was thinned out, with hits kept by preference.
Pin1 inhibitor: blocks the human prolyl isomerase Pin1; Potency, µM (highest dose often 115 µM), for inactives: at the highest dose activity, negative = inhibition, most hits filed as inhibitors; Q13526; 390,000 compounds, 0.009% hits; Pin1 FP peptide displacement, HiFluor488, 10 min; active = well fitted inhibition curve with a large enough effect in the polarisation, with a control signal flat, not every such curve was filed as active; inconclusive = small, poorly fitted or top-dose-only effect, or effect the other way, or a change in a side signal; inactive = no such curve, though single readings can be large or run the other way; the % refers to the polarisation; note: potency is the fitted concentration of half-maximal effect
Target sequence (Q13526 whole entry, looked up): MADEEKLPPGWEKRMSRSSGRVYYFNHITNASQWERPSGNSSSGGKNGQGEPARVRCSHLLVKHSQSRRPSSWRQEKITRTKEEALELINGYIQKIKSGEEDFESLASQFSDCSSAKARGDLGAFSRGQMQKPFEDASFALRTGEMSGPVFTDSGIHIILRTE
PI5P4Ka inh: inhibitors of human PI5P4K alpha; AID 652105; max response, %; 330,000 compounds, 1.2% hits; PI5P4Kalpha enzyme, ADP-Glo luminescence, 60 min; hits give low values; active = max response of -50% or lower; inconclusive = between -30% and -50%; inactive = -30% or higher; note: value at the top dose of about 77 µM
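Luminescence from ADP-Glo served as readout of PI5P4Kalpha activity in a qHTS format. Reaction: enzyme, substrate, compound, ATP at 5 microM final, 60 min at RT.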
PI4K2A block: blocks human PI4K2A kinase activity | Q9BTU6 | purified PI4K2A, ADP-Glo luminescence, 1 h; hits give low values | activity change, negative = inhibition, % at 76.9 µM | 420,000 compounds, 0.13% hits | AID 1346378; in the data active = activity change below about -50%; inconclusive = mostly about -30% to -49%;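 note: -100% = wells without enzyme as full effect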
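PI4K2A activity was measured by ADP-Glo luminescence: enzyme (4 ug/mL stock) and phosphatidylinositol (1.2 mM stock) in Tris pH 7.5/MgCl2/EGTA/Triton X-100 buffer were reacted with ATP (300 microM stock) for one hour at ambient temperature.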
Tb PGK inh: blocks T. brucei phosphoglycerate kinase. P07378. PGK/GAPDH coupled, Kinase-Glo luminescence, 60 min. Potency, µM (doses to about 57.5 µM), inactives show at the highest dose activity change, negative = inhibition, usual class: inhibitors. 380,000 compounds, 0.043% hits. AID 602233; active = well fitted inhibition curve with a large enough effect; inconclusive = small, poorly fitted or top-dose-only effect; inactive = no such curve, though single readings can be large or run the other way; note: potency is the fitted concentration of half-maximal effect; nearly all actives have a fitted effect of over 60% in size
Target sequence (P07378 whole entry, looked up): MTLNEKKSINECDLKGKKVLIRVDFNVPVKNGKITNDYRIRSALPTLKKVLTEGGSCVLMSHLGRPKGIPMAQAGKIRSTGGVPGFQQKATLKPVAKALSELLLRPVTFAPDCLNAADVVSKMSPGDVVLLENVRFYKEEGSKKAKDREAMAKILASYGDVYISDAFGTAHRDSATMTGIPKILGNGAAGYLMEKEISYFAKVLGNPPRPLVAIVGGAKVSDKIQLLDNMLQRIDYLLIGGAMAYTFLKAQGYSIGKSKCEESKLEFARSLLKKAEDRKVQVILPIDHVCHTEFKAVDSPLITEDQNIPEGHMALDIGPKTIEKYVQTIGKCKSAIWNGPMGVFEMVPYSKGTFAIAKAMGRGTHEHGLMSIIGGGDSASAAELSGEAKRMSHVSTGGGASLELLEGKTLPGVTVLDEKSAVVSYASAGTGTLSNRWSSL
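Luminescent ATP detection (Kinase-Glo Plus) follows a 60-minute room-temperature incubation, with wells lacking PGK as controls. Buffer: 100 mM TEA (pH 7.6), 5 mM MgCl2, 0.01% Tween-20. Coupling enzyme GAPDH (100 nM final) supplies unstable 1,3-BPG in-well.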
* = called active by the depositor; i = inactive; ? = inconclusive; · = no result shown; [ ] = remark or other dose. Unless noted, % is set by controls: 0 for no effect and ±100 for the full control effect.

SMILES | Pin1 inhibitor | PI5P4Ka inh | PI4K2A block | Tb PGK inh
CCOC(=O)C(=O)c1csc(NC=O)n1 | · | · | -1.3 | ·
O=C(/C=C/c1ccco1)Nc1cccc(NC(=O)/C=C/c2ccco2)n1 | 29.4% | -58.4* | -7.6 | -9.3%
C#CCOCCOCCOCCNc1nc(N2CCN(C(=O)CCCCCCCCCCNC(=O)Cn3cc(CCCCCN)nn3)CC2)nc(N2CCN(C(=O)CCCCCCCCCCNC(=O)[C@H]([C@@H](C)CC)n3cc(CCCCN=C(N)N)nn3)CC2)n1 | 27.4% | -71.7* | -3.4 | -4.5%
COC(=O)c1nc(Nc2cc(F)cc(F)c2)nc(NC2CCCC2)n1 | 9.0% | · | · | ·
O=C1C(SCCO)=C(SCCO)C(=O)c2ccccc21 | ? | -106.7* | ? | -18.2%
Cc1cc(C)c2nc(N3C(=O)C(O)=C(C(=O)c4ccco4)C3c3ccco3)sc2c1 (centres undefined) | · | -53.4* | -6.7 | -9.9%
C=CCn1c(=S)[nH]c2scc(-c3ccc(C)o3)c2c1=O | 6.8% | ? | 4.8 | -6.1%
O=C(Nc1nc(-c2ccco2)c(-c2ccco2)s1)c1c(F)cccc1Cl | 18.7% | 1.0 | -13.9 | i
COc1ccc(N2CSC3=C(C#N)C(c4cccs4)CC(=O)N3C2)cc1 (centres undefined) | -15.0% | · | 0.4 | i
Cc1nc2c(-c3ccc(F)cc3)c(C)nn2c(C)c1CCC(=O)NCc1ccc(Cl)cc1 | 0.4% | · | 1.2 | 1.7%
NCCCNc1ncnc2ccc(-c3ccc4c(c3)OCO4)cc12 | 5.1% | · | · | ·
O=C1c2ccccc2-c2ccc(P(=O)(O)O)cc21 | · | · | -0.9 | ·
CCN1CCN(Cc2ccc(NC(=O)c3ccc(C)c(NC(=O)c4ccno4)c3)cc2C(F)(F)F)CC1 | -2.7% | -16.8 | -4.3 | i
COc1ccc(N/C=C2/Sc3ccccc3NC2=O)cc1 | 16.0% | -54.7* | -0.6 | ·
COc1ccc(OC)c(-c2cc(C(=O)Nc3c(C)nn(Cc4ccc(Cl)cc4)c3C)no2)c1 | -2.4% | · | 0.9 | -4.0%
COc1ccc2cc(C=O)ccc2c1 | · | · | -2.5 | ·
Cc1ccc(-c2cc(-c3ccc4c(c3)OCO4)c(C#N)c(N)n2)o1 | 42.1% | · | 13.4 | -8.1%
Cc1nnc(C)n1/N=C/c1cc(Br)ccc1O | -8.4% | 1.7 | -5.9 | -1.9%
N/C(=N\OC(=O)c1ccc2ccccc2c1)c1ccccn1 | -4.3% | -18.4 | -58.0* | ?
Nc1cc(Cl)ccc1N1CCCCC1 | 1.4% | 1.1 | 4.4 | -0.6%
CN1CCN(CC(=O)Nc2sc3c(c2C(=O)Nc2ccccc2)CCCC3)CC1 | 1.5% | -0.9 | -2.8 | 3.9%
O=C(COC(=O)c1cccs1)NCc1ccco1 | ? | ? | -0.7 | ?
Cc1nc(S/C(=C\c2ccc(-c3ccc(C(=O)O)c(Cl)c3)o2)C(=O)O)n[nH]1 | 25.1% | -70.6* | -18.2 | ?
CCCCCCCCCCCCCC[N+](C)(C)C | · | · | 0.3 | ·
C/C=C/C(=O)Nc1cccc(C2=NOC3(C2)C[C@H](C(N)=O)N(C(=O)/C=C/C)C3)c1 (some centres undefined) | -2.2% | 0.5 | 0.7 | -6.0%
SMILES | Pin1 inhibitor | PI5P4Ka inh | PI4K2A block | Tb PGK inh
CC[C@@]1(O)C(=O)OCc2c1cc1n(c2=O)Cc2c-1nc1ccccc1c2/C=N/OC(C)(C)C | · | · | 4.0 | ·
CCCCCC[N+](C)(C)CCSSCC[N+](C)(C)CCCCCC | -3.9% | -3.4 | -12.7 | i
O=C(/C=C/c1ccc(Br)cc1)NC(=S)NNC(=O)c1ccco1 | ? | -52.3* | -1.8 | -12.3%
COc1cccc(C2c3c(ncn(-c4cccc(C#N)c4)c3=N)Oc3ccc4ccccc4c32)c1 (centres undefined) | 19.4% | · | · | ·
C=CCn1c(SCC(=O)NC2CCCC2)nc2scc(-c3ccco3)c2c1=O | 83.6% | -83.4* | ? | 4.6%
COc1cccc(NC(=S)NC(=O)/C=C/c2ccco2)c1 | 2.3% | -54.5* | -10.0 | -3.0%
O=C(/C=C/c1cccs1)NC(=S)Nc1ccc(C(=O)O)cc1 | 24.1% | -72.4* | 0.4 | -0.7%
COC(=O)c1c(NS(=O)(=O)Cc2ccccc2)sc2c1CCCC2 | 0.0% | · | -1.6 | i
Clc1nssc1=Nc1nncs1 | -0.4% | -55.3* | -27.5 | -3.1%
CNc1n[nH]c(=S)s1 | 5.7% | -57.4* | -1.0 | -4.3%
CCCCCCc1cc2cc(-c3nnc(-c4ccccc4OC)o3)c(=O)oc2cc1O | ? | -87.7* | -3.3 | ?
c1ccc2c(c1)CCc1ccccc1N2 | · | · | 0.1 | ·
O=C(O)c1cc(-c2ccc(/C=N/Nc3ccc([N+](=O)[O-])cn3)o2)ccc1Cl | 67.2% | -61.0* | -10.6 | -8.7%
COc1cccc(OCCOc2ccc(/C=C3/SC(=S)NC3=O)cc2)c1 | 49.0% | -84.9* | -8.5 | -20.1%
Cc1ccc(/C=C/C(=O)NCCc2ccccc2)o1 | 4.3% | -60.5* | -0.7 | -6.1%
O=C1c2cc(CO)cc(O)c2C(=O)c2c(O[C@@H]3OC(CO)[C@@H](O)[C@@H](O)[C@@H]3O)cccc21 (some centres undefined) | 10.7% | -11.2 | 0.1 | -4.4%
C#CCOCCOCCOCCNc1nc(N2CCN(C(=O)CCCCCCCCCCNC(=O)Cn3cc(CCCCCN)nn3)CC2)nc(N2CCN(C(=O)CCCCCCCCCCNC(=O)[C@@H](CCC(=O)O)n3cc(CCCCCN)nn3)CC2)n1 | 6.7% | -5.9 | 3.6 | 5.3%
CN=c1scc(-c2ccccc2F)n1/N=C/c1ccc(O)c(O)c1O | ? | -53.8* | -29.5 | ?
O=C(CSc1ccsc1[N+](=O)[O-])NCc1ccco1 | ? | -70.7* | -3.7 | -18.9%
CC1=NN2C(=N)/C(=C\c3cc(C)n(-c4cccc(C)c4)c3C)C(=O)N=C2S1 | 10.1% | -15.8 | -3.8 | -4.3%
Cc1coc2ccccc2c1=O | · | · | 1.1 | ·
CC(C)S(=O)(=O)C1=NSC2=NC(=O)/C(=C\c3ccc(-c4cccc(C(=O)O)c4)o3)C(=N)N21 | ? | -104.4* | -7.3 | -18.0%
Cc1ccc(S(=O)(=O)/N=C2/NC(=O)/C(=C/c3cc([N+](=O)[O-])ccc3O)S2)cc1 | ? | 267.9 | -3.3 | 1.3%
O=C1NC(=O)C([N+](=O)[O-])=C(O)C1=O | · | -65.0* | -4.1 | -9.7%
C#CCOCCOCCOCCNc1nc(N2CCN(C(=O)CCCCCCCCCCNC(=O)[C@H]([C@@H](C)CC)n3cc(CCCCCN)nn3)CC2)nc(N2CCN(C(=O)CCCCCCCCCCNC(=O)[C@H](CO)n3cc(CCCCCN)nn3)CC2)n1 | ? | -50.4* | -3.3 | 17.2%
SMILES | Pin1 inhibitor | PI5P4Ka inh | PI4K2A block | Tb PGK inh
O=C(O)c1ccc(NC(=S)NC(=O)c2ccc(-c3ccccc3)cc2)cc1 | 8.5% | -54.6* | -0.5 | -18.0%
COc1cccc(C(Nc2ccccc2)c2ccc3ccc(C)nc3c2O)c1 (centres undefined) | · | -3.3 | 3.1 | ·
COc1ccc(/C=c2\s/c(=C\C(=O)C(C)(C)C)[nH]c2=O)cc1O | 24.2% | -72.2* | -6.1 | -4.8%
Nc1nc(Nc2cccc(F)c2)nc(NCCO)c1[N+](=O)[O-] | -7.0% | -63.0* | 2.1 | -11.1%
COc1ccccc1-c1sc2ccccc2c1-c1cnc(N2CCOCC2)nc1 | · | 25.0 | -3.9 | ·
CCOc1ccc(N=Nc2ccc(O)c3ncccc23)cc1 | -5.0% | 0.1 | 4.3 | 1.0%
Cc1[nH]cnc1C(=O)N/N=C/c1c(Cl)cccc1Cl | 2.6% | ? | -68.9* | ?
COc1cc(N=c2ssnc2Cl)cc(OC)c1 | 9.3% | -79.1* | 2.5 | -5.6%
COc1ccc(-c2nc(N3CCN(S(=O)(=O)c4ccc(C)cc4)CC3)c3ccccc3n2)cc1 | 8.2% | · | · | ·
Nc1cccnc1Sc1cccc(Cl)c1 | ? | -16.1 | -69.3* | -1.9%
